Hit rate of the full screen: of about 220,000 compounds, about 2,400 (1.1%) were called active. Entries that show only a call come without a potency. About 7% were inconclusive and are not listed. Calls come from the whole dose curve; as a rule, active = well fitted inhibition curve with a large enough effect; inconclusive = small, poorly fitted or top-dose-only effect, or effect the other way; inactive = no such curve, though single readings can be large or run the other way. Only a selection was taken, and actives are over-represented in it overall.
Potency is the fitted concentration of half-maximal effect.

The experiment can be described thus: qHTS Multiplex Assay to Identify Dual Action Probes in a Cell Model of Huntington: Aggregate Formation (GFP). Note: nearly all actives have a fitted effect of over 60% in size. The conditions noted are these: PC12 HttQ103-GFP aggregates, Acumen cytometry, 40 h; series mostly up to 9.22 µM. Put shortly: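 PC12 cells with ecdysone-inducible HTT exon1 Q103-GFP, induced by 100 nM tebufenozide, given compounds in a concentration series. GFP aggregates (1–25 um, 6 SD above background) counted in lysates by laser-scanning cytometry, 488 nm excitation.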
A general note: qHTS replaces the single test concentration by a dilution series.
As to `O=[N+]([O-])C(=c1ccc2c(c1)N1C3=C(CCCC3)CC3CCCCC31N=2)[N+](=O)[O-]` (stereo not given), the Potency result was “inactive”. For `COc1ccc(-c2[nH]ncc2/C=N/NC(=O)c2cc(Br)ccc2O)c(OC)c1`, the Potency result is “inactive”. As to `CCc1ccc(-c2nn(-c3ccccc3)cc2CSC(=N)N)cc1`, the Potency was 17.8 µM (active). To `CCOC(=O)c1c(C)oc(C)c(C(=O)OCC)c1=O` belongs “inactive”. With `COc1ccc(NS(=O)(=O)c2ccc(NC(=S)NC(=O)CC(C)C)cc2)cc1` the figure was 22.4 µM (active). With `Fc1ccc2[nH]c3c(N4CCN(Cc5ccc6c(c5)OCO6)CC4)ncnc3c2c1`, the Potency was 3.55 µM (active). With `COc1cccc(OC)c1C(=O)Nc1ccc(Cc2ccncc2)cc1` the entry was “inactive”; with `CN1C(=O)c2ccc(NC(=O)C3CCCCC3)cc2C1=O`, “inactive”; with `O=c1[nH]c(N2CCN(Cc3ccc4c(c3)OCO4)CC2)nc2c1CCCC2`, “inactive”. Consider `COc1cc(NC(=O)c2ccccc2NS(=O)(=O)c2ccc(Cl)s2)cc(OC)c1`, for which the Potency is 3.98 µM (active). For `Cc1c(NC(=O)C(=O)N/N=C/c2cccs2)c(=O)n(-c2ccccc2)n1C`, the Potency entry is “inactive”.

`COc1cccc(Nc2nnc(SCC(=O)N3CC(=O)Nc4ccccc43)s2)c1`: the Potency entry was “inactive”. `c1ccc2sc(NN=C3CCCC3)nc2c1`: the Potency result was “inactive”. On to `Cc1cc(C(=O)Nc2c(C)nn(Cc3ccccc3)c2C)on1`, for which the Potency entry was “inactive”. In the case of `CC(=O)Nc1nc(C)c(-c2csc(Nc3ccc(S(N)(=O)=O)cc3)n2)s1`, the Potency result is “inactive”.

As for `CCOC(=O)c1c(-c2ccc(C)cc2C)csc1NC(=O)CSc1nnnn1C`, the Potency was 11.2 µM (active).

Take `O=C(O)c1cccc(NC(=O)c2cc(-c3cccc(Cl)c3)nc3ccccc23)c1`: the Potency result is “inactive”. `COc1ccc(CC(=O)NCC(=O)N/N=C/c2cc(Br)ccc2OC)cc1`: the Potency result is “inactive”. With `NC(=O)c1sc2nc3c(c(-c4ccccc4)c2c1N)CCC3` the figure was 7.08 µM (active). With `CCC(C)N1C(=S)SC(C)(C)C1N(O)C(=O)NC1CCCCC1` (stereo not given) the entry was “inactive”. To `CC(=O)Nc1ccc(/C=C/C(=O)c2ccccc2)cc1` belongs “inactive”; to `CC(CNS(=O)(=O)c1ccc(Br)cc1)CN(C)C` (stereo not given), “inactive”. Turning to `O=c1c2ccccc2nc2n1C(CSc1ccc(F)cc1)CN2` (stereo not given), the Potency result is “inactive”. Turning to `Cc1nc(CNS(=O)(=O)c2cc([N+](=O)[O-])ccc2C)cs1`, the Potency result was “inactive”. With `O=C(NC(=O)c1ccccc1N1CCCCC1)Nc1ccc(Br)cc1` the entry was “inactive”. With `CC(=O)c1cccc(NC(=O)Nc2ccc(C)cc2)c1` the entry was “inactive”; with `O=c1c2ccccc2cnn1Cc1n[nH]c(=S)n1-c1ccccc1F`, “inactive”; with `CN(c1ccccc1)S(=O)(=O)c1cc(C(=O)Nc2nc3ccccc3[nH]2)ccc1Cl`, 11.2 µM (active). Turning to `O=C(c1ccco1)N1CCN(CCOc2ccccc2)CC1`, the Potency result is “inactive”. For `O=C(Nc1ccc(Cl)cc1)Nc1ccc(C(=O)N2CCOCC2)cc1`, the Potency result was “inactive”. For the compound `COc1ccc2c(c1)OC(O)(C(F)(F)C(F)F)CC2=O` (stereo not given), the Potency is 20 µM (active). As to `O=C(Nc1nncs1)c1cccc(S(=O)(=O)N2CCCCC2)c1`, the Potency result was “inactive”. With `COc1ccc(NC(=S)Nc2ccccc2Cl)cn1` the entry was “inactive”; with `COc1ccc(-c2nnc(SCC(=O)c3cccs3)o2)c(OC)c1`, “inactive”; with `O=C(CSc1nc(-c2ccco2)cc(C(F)(F)F)n1)N1CCc2ccccc2C1`, “inactive”.

`CC(C)(C)c1cc(C(=O)N/N=C/c2ccc([N+](=O)[O-])s2)n[nH]1`: the Potency result is “inactive”. `COc1cc(OC)c(OC)cc1/C=N/Nc1ncnc2c1[nH]c1ccc(C)cc12`: the Potency entry was “inactive”. With `Cn1nnc(NC(=S)NC(=O)c2ccccc2)n1` the entry was “inactive”; with `C=CCNC(=S)NNC(=O)c1cc(Cl)ccc1OC`, “inactive”.

On to `COc1cc2c(cc1OC)[C@@H](Cc1cc(OC)c(OC)c(OC)c1)[N+](C)(CCCOC(=O)CC/C=C/CCC(=O)OCCC[N+]1(C)CCc3cc(OC)c(OC)cc3[C@H]1Cc1cc(OC)c(OC)c(OC)c1)CC2` (stereo not given in full), for which the Potency entry is “inactive”.

Consider `O=S(=O)(Nc1ccccn1)c1ccc(Oc2ccccc2)cc1`, for which the Potency entry was “inactive”. For the compound `COc1ccc(-n2c(C)cc(C(=O)CSc3nnc(-c4cccs4)o3)c2C)cc1`, the Potency was 7.94 µM (active). To `CCOC(=O)N1CCN(C(=O)C2CCN(Cc3ccc(OC)cc3OC)CC2)CC1` belongs “inactive”; to `C=CCSc1nc(N)cc(=O)[nH]1`, “inactive”; to `CCOC(=O)c1cc2n(c1N)-c1ccccc1C2=O`, “inactive”. To `COC(=O)c1cc(S(=O)(=O)N2CCC(C(N)=O)CC2)oc1C` belongs “inactive”. To `COC(=O)C1=C(C)N(C)C(=S)NC1c1ccccc1` (stereo not given) belongs 3.16 µM (active); to `CC1CCCCN1S(=O)(=O)c1ccc(S(=O)(=O)N(CC(=O)Nc2ccccc2)Cc2cccs2)cc1` (stereo not given), “inactive”. With `CCNc1nc(Oc2ccc(C(=O)OC)cc2)nc(N2CCOCC2)n1`, the Potency entry was “inactive”. For the compound `CCc1ccc(S(=O)(=O)NCC(O)COc2ccc(OC)cc2)cc1` (stereo not given), the Potency entry was “inactive”. To `CCOc1cc(N2CCOCC2)c(OCC)cc1NC(=O)c1ccc(C)s1` belongs “inactive”; to `CN(c1ccc(OCC(=O)NC2=NCCS2)cc1)S(=O)(=O)c1ccc(F)cc1`, “inactive”; to `COCCNC(=O)c1snc2ccc(Cl)cc12`, 10 µM (active). With `N#Cc1c(C(F)(F)F)cc(-c2cccs2)nc1N1CCCCC1` the entry was “inactive”. On to `COc1ccc(OC)c(C(=O)CSc2nnc(-c3cccs3)o2)c1`, for which the Potency result is “inactive”. In the case of `O=C(CNC(=O)OCc1ccccc1)Oc1cc2oc(=O)cc(-c3ccccc3)c2cc1Cl`, the Potency is 7.08 µM (active). `Cc1cc2ncn(CCCCOc3ccccc3)c2cc1C`: the Potency was 11.2 µM (active). `CCC(=O)Nc1cccc(C2=NOC3(C2)C[C@@H](C(N)=O)N(C(=O)c2cc([N+](=O)[O-])cc([N+](=O)[O-])c2C)C3)c1` (stereo not given in full): the Potency result was “inactive”. To `Cc1c(C)c(C)c2[nH]c(=S)[nH]c2c1C` belongs “inactive”. For the compound `COc1ccc(Cc2nnc(N/N=C/c3ccccc3O)[nH]c2=O)cc1OC`, the Potency is 1.26 µM (active).

Regarding `Cc1[nH]n(-c2cccc(Cl)c2)c(=O)c1/C=N/n1c(C)nc2ccccc2c1=O`, the Potency entry was “inactive”. With `C/C(=N/NC(=O)c1ccn(C)n1)c1ccncc1` the entry was “inactive”; with `Nn1c(SCc2ccccc2)nnc1C1CCCCC1`, “inactive”; with `FCOC(C(F)(F)F)C(F)(F)F`, “inactive”.

Consider `Cn1c(=O)c(=O)n(C)c2cc(S(=O)(=O)NCCN3CCN(c4ccccc4F)CC3)ccc21`, for which the Potency entry is “inactive”. With `Cc1ccc(S(=O)(=O)NCc2csc(C)n2)c(C)c1`, the Potency entry is “inactive”. `COc1ccc(-c2cc(C(F)(F)F)nc(SCC(=O)Nc3ccc4c(c3)OCO4)n2)cc1OC`: the Potency entry is “inactive”.

`Cc1ccc(C(=O)Nc2nnc(-c3cccs3)s2)cc1C`: the Potency result is “inactive”. For `Cc1cc(C)cc(NS(=O)(=O)c2ccc(F)cc2)c1`, the Potency result was “inactive”. With `Cn1nc(-c2ccc(Cl)cc2)c2cc(C(=O)NCc3ccco3)sc21` the figure was 20 µM (active).
